A short description of test [1]: Human pregnane X receptor (PXR) small molecule agonists, qHTS cell viability counter screen (AID 1346977). Also: nearly all actives have a fitted effect of over 50% in size. The gist of the method: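 Readout is CellTiter-Fluor fluorescence from PXR-Luc HepG2 cells. Plated cells rested 5hr, then were treated with compounds for 24hr at 37C and 5% CO2, with reagent present during the last hour.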
The nature of test [2]: Caspase-3/7 induction in HepG2 cells by small molecules, qHTS assay (AID 1346978). Also: nearly all actives have a fitted effect of over 15% in size. The gist of the method:
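Caspase-3/7 induction was measured by Caspase-Glo 3/7 luminescence (30 min, room temperature) after a 17 hr compound exposure of wild-type HepG2 cells seeded at 2,000 per well and pre-incubated 5 hr.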
In general terms: qHTS replaces the single test concentration by a dilution series.

A short description of test [3]: Caspase-3/7 induction in CHO-K1 cells by small molecules, qHTS cell viability counter screen (AID 1346979). Also: nearly all actives have a fitted effect of over 35% in size. The essentials: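 To flag cytotoxic compounds, treated CHO-K1 wild-type cells were given CellTiter-Fluor at 16hr and read fluorescently after 1hr at 37C; the caspase-3/7 luminescence was measured in these same wells.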
Test [4] is described as follows: Caspase-3/7 induction in HepG2 cells by small molecules, qHTS cell viability counter screen (AID 1346981). Also: series mostly up to about 92 µM; nearly all actives have a fitted effect of over 30% in size. The essentials: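 CellTiter-Fluor fluorescence measured viability in the same wells used for Caspase-Glo 3/7. HepG2 (wild type) at 2,000 cells/well were pre-incubated 5 hr, dosed, and given reagent at 16 hr, with 1 hr further at 37C.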
The target in test [5] is Nuclear receptor subfamily 1 group I member 2 (Homo sapiens) (UniProt O75469). Briefly: Human pregnane X receptor (PXR) small molecule agonists, qHTS assay (AID 1346982). Also: nearly all actives have a fitted effect of over 35% in size. The gist of the method: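 Agonist mode: luminescence from ONE-Glo after 24 h compound exposure at 37C in HepG2 cells carrying hPXR-responsive CYP3A4 luciferase, plated in charcoal-stripped serum medium 5 h beforehand.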

For test [6], the target named is Cytochrome P450 2D6 (Homo sapiens) (UniProt P10635). Description: Cytochrome P450 Family 2 Subfamily D Member 6 (CYP2D6) small molecule antagonists: luciferase reporter qHTS assay (AID 1671196). Also: nearly all actives have a fitted effect of over 50% in size. Also: potency is read from the fitted curve at half-maximal effect. The essentials: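 CYP2D6 activity was followed as luminescence from its luciferin product after a 1 h NADPH-driven reaction at room temperature. Enzyme-substrate mix and compound were pre-incubated for 10 min, and the signal was read 20 min after adding detection reagent.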

In test [7] the target is Cytochrome P450 2C19 (Homo sapiens) (UniProt P33261). Description: Cytochrome P450 Family 2 Subfamily C Member 19 (CYP2C19) small molecule antagonists: luciferase reporter qHTS assay (AID 1671197). Also: nearly all actives have a fitted effect of over 65% in size. Also: potency is read from the fitted curve at half-maximal effect. The essentials: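 CYP2C19 P450-Glo, 1536-well qHTS. Cpd + enzyme/proluciferin substrate 10 min RT; + NADPH regen, 37C 1 h; stop with luciferin detection reagent, 20 min RT, luminescence (RLU). Pos ctrl ketoconazole.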

Test [8] has as its target Cytochrome P450 2C9 (Homo sapiens) (UniProt P11712). Description: Cytochrome P450 Family 2 Subfamily C Member 9 (CYP2C9) small molecule antagonists: luciferase reporter qHTS assay (AID 1671198). Also: nearly all actives have a fitted effect of over 50% in size. Also: potency is read from the fitted curve at half-maximal effect. The gist of the method:
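Enzyme-substrate mix preincubated with compound 10 min at room temperature; reaction started with NADPH regeneration solution, 1 h 37C. Luminescent luciferin product read after 20 min detection reagent.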

Test [9] concerns the target Cytochrome P450 1A2 (Homo sapiens) (UniProt P05177). Description: Cytochrome P450 Family 1 Subfamily A Member 2 (CYP1A2) small molecule antagonists: luciferase reporter qHTS assay (AID 1671199). Also: nearly all actives have a fitted effect of over 50% in size. Also: potency is read from the fitted curve at half-maximal effect. The gist of the method: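 Luminescence from luciferin formed by CYP1A2 from a proluciferin substrate, read 20 min after detection reagent. Compound was pre-incubated 10 min with enzyme-substrate, and reaction started with NADPH regeneration solution for 1 h at room temperature; furafylline control.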
Background: A reporter such as luciferase makes a cellular process visible.

Test [10] has as its target Voltage-gated inwardly rectifying potassium channel KCNH2 (Homo sapiens) (UniProt Q12809). Briefly: Human Ether-a-go-go-Related Gene (hERG) channel small molecule antagonists: fluorescence cell-based qHTS assay (AID 1671200). Also: nearly all actives have a fitted effect of over 50% in size. Also: potency is read from the fitted curve at half-maximal effect. The essentials: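 Measured: Tl+ flux via fluorescence (480/540 nm) in hERG-expressing U2OS cells after 1 h dye loading at room temperature.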
Test [11] deals with Cytochrome P450 3A4 (Homo sapiens) (UniProt P08684). Briefly: Cytochrome P450 Family 3 Subfamily A Member 4 (CYP3A4) small molecule antagonists: luciferase reporter qHTS assay (AID 1671201). Also: nearly all actives have a fitted effect of over 50% in size. Also: potency is read from the fitted curve at half-maximal effect. The essentials:
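Setup: enzyme-substrate mix, compound pin transfer, 10 min RT. Reaction: NADPH regeneration solution, 1 h RT. Readout: detection reagent stops turnover, luminescence measured after 20 min, expressed in relative luminescence units.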

Test [12] in a line: Caspase-3/7 induction in CHO-K1 cells by small molecules, qHTS assay (AID 1346980). Also: nearly all actives have a fitted effect of over 15% in size. The essentials: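 Luminescent Caspase-Glo 3/7 read (30min, room temperature) quantified apoptosis induction. Cells were wild-type CHO-K1, treated with compound for 17hr at 37 C and 5% CO2.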
Test [13] deals with Nuclear receptor subfamily 1 group I member 2 (Rattus norvegicus) (UniProt Q9R1A7). Description: Rat pregnane X receptor (rPXR) activation by small molecules, qHTS assay (AID 1346983). Also: nearly all actives have a fitted effect of over 20% in size. Also: potency is read from the fitted curve at half-maximal effect. The conditions noted are these: rPXR luciferase reporter cells, One-Glo luminescence, 24 h; max activation: active compounds read high. The gist of the method:
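Luminescent readout (One-Glo luciferase, 30 min room temperature) followed 24 hr compound treatment at 37 C of rPXR cells plated 2,000 per well and preincubated 5hr; qHTS format with compounds delivered in DMSO.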

For test [14], the target named is Nuclear receptor subfamily 1 group I member 2 (Homo sapiens) (UniProt O75469). Briefly: CYP3A4 induction through human pregnane X receptor (PXR) by small molecules, qHTS assay (AID 1346984). Also: nearly all actives have a fitted effect of over 40% in size. Also: potency is read from the fitted curve at half-maximal effect. The essentials:
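Read-out is luminescence after One-Glo addition, following a 3 hr, 37C incubation with Luciferin-IPA CYP3A4 substrate (3uM final). Before that, compounds were on DPX-2 cells (HepG2 co-transfected with PXR element plus CYP3A4-promoter luciferase) for 24 hr at 37C.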

The target is the same in test [15]. Briefly: Human pregnane X receptor (PXR) activation by small molecules, qHTS assay (AID 1346985). Also: nearly all actives have a fitted effect of over 40% in size. The gist of the method:
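DPX-2 cells (HepG2 co-transfected with a PXR response element and a CYP3A4-promoter luciferase construct) were seeded at 2,000 per well, rested 5 hr at 37C, then exposed to DMSO-dissolved compounds for 24 hr. Activation was read as luciferase luminescence.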

Unmarked numbers belong to inactive results. Inconclusive results are not listed. Calls of active or inactive are those of the source. Calls follow the shape of the dose curve; as a rule, active = well fitted curve in the direction sought with a large enough effect in the repeat runs; inconclusive = weak or mixed curves; inactive = no such curve, though single readings can be large; an effect the other way counts as inactive or inconclusive.
% is scaled to controls: 0 for no effect and ±100 for the full control effect.

Chain of Nuclear receptor subfamily 1 group I member 2 (Homo sapiens) (O75469 whole entry, looked up): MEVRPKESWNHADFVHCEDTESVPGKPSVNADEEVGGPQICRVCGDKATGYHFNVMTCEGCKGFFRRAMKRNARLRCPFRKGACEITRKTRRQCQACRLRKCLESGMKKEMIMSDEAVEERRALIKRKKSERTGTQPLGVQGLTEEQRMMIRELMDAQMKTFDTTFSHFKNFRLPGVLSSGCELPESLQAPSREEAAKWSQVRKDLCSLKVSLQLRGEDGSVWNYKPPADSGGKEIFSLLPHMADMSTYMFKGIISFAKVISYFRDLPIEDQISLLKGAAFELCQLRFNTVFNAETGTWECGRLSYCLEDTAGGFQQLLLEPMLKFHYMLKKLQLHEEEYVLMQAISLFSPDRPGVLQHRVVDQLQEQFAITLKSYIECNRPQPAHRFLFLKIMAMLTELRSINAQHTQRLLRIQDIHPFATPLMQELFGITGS
Chain of Voltage-gated inwardly rectifying potassium channel KCNH2 (Homo sapiens) (Q12809 whole entry, looked up): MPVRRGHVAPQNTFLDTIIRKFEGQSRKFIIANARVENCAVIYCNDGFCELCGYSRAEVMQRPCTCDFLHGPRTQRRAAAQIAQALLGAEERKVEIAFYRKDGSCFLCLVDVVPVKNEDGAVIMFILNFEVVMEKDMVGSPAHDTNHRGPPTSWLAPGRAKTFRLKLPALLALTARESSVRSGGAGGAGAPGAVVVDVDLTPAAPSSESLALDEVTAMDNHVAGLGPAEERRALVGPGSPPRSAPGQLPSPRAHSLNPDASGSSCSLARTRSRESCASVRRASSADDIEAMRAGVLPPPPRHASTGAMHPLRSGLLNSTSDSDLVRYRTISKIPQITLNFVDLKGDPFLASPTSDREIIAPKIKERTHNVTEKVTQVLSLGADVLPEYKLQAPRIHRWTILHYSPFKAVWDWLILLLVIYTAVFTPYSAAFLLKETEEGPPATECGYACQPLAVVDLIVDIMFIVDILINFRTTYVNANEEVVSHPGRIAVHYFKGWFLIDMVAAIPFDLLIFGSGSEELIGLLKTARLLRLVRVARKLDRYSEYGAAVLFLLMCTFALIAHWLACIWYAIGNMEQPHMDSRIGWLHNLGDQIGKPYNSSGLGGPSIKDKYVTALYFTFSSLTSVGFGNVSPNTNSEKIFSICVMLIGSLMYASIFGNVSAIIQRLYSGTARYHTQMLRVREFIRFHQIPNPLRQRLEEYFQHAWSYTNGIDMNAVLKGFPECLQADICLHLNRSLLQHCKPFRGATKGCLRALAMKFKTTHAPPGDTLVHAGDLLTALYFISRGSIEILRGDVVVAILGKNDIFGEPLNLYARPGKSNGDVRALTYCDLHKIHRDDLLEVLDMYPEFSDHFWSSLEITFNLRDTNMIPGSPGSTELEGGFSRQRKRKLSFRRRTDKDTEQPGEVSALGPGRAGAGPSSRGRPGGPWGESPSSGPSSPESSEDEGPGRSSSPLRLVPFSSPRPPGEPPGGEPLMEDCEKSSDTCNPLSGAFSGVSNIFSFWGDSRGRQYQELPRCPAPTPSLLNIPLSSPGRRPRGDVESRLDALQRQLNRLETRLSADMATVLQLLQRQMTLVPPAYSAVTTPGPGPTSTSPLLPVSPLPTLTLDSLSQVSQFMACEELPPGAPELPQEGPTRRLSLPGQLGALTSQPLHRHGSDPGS
Chain of Cytochrome P450 2C9 (Homo sapiens) (P11712 whole entry, looked up): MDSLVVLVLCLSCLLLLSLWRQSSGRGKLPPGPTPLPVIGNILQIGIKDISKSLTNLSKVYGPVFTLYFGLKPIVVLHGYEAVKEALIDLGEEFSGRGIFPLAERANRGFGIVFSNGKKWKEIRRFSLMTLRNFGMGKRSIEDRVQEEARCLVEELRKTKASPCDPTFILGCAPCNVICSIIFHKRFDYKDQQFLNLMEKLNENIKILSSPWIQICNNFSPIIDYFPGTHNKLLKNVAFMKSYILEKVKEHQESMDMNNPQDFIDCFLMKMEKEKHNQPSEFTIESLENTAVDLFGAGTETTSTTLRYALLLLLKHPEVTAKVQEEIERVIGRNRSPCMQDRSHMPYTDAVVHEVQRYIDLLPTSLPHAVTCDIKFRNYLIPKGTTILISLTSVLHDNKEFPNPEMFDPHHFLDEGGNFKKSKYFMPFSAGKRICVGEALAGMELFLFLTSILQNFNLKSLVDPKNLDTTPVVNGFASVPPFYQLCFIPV
Chain of Nuclear receptor subfamily 1 group I member 2 (Rattus norvegicus) (Q9R1A7 whole entry, looked up): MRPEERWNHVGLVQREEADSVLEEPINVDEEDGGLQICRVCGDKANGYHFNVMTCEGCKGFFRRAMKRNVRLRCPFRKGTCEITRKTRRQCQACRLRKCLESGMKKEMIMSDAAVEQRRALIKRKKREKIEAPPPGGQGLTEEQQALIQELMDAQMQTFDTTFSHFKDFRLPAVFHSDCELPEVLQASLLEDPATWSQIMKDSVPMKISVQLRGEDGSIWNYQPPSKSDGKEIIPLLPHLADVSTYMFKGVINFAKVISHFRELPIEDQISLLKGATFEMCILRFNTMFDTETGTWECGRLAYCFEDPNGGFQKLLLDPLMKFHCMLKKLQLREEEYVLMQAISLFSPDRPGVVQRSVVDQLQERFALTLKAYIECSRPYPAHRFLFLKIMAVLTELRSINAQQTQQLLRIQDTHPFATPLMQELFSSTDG
Chain of Cytochrome P450 1A2 (Homo sapiens) (P05177 whole entry, looked up): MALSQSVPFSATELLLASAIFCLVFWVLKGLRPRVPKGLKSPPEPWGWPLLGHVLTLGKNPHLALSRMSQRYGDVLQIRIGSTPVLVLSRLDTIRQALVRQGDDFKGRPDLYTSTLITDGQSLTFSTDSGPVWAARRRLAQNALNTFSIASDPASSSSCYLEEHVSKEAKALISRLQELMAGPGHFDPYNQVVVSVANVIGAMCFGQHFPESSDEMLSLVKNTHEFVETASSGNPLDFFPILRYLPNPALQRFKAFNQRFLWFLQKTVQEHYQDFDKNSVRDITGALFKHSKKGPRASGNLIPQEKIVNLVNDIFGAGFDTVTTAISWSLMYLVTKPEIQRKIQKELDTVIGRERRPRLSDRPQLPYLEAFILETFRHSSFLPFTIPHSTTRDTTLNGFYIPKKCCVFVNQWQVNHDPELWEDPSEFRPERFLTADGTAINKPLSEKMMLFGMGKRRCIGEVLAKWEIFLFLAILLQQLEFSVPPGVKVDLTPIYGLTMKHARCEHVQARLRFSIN
Chain of Cytochrome P450 2C19 (Homo sapiens) (P33261 whole entry, looked up): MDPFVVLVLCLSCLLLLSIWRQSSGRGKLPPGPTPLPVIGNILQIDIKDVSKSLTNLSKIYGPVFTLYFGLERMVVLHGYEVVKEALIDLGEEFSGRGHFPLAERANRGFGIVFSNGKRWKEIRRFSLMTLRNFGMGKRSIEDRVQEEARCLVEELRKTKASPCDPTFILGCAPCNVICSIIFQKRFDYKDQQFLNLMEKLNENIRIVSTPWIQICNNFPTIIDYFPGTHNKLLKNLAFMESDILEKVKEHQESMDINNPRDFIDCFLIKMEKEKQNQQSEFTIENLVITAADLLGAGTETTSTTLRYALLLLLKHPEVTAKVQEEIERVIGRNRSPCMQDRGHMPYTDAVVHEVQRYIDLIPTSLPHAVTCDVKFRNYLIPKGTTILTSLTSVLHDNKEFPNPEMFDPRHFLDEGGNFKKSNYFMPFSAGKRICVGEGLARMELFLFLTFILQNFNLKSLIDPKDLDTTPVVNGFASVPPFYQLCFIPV
Chain of Cytochrome P450 2D6 (Homo sapiens) (P10635 whole entry, looked up): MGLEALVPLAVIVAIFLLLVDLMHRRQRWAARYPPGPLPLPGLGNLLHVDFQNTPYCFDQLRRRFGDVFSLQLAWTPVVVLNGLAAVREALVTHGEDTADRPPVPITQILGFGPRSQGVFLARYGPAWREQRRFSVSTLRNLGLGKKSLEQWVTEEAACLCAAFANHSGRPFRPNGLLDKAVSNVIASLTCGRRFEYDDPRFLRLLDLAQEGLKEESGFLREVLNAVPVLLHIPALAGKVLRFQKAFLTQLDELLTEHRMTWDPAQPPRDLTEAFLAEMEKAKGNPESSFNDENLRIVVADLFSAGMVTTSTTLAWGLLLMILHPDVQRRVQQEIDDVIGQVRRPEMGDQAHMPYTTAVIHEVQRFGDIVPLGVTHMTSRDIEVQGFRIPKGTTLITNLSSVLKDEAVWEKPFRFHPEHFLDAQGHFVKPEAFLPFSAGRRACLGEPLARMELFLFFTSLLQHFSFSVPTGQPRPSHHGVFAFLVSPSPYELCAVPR
Chain of Cytochrome P450 3A4 (Homo sapiens) (P08684 whole entry, looked up): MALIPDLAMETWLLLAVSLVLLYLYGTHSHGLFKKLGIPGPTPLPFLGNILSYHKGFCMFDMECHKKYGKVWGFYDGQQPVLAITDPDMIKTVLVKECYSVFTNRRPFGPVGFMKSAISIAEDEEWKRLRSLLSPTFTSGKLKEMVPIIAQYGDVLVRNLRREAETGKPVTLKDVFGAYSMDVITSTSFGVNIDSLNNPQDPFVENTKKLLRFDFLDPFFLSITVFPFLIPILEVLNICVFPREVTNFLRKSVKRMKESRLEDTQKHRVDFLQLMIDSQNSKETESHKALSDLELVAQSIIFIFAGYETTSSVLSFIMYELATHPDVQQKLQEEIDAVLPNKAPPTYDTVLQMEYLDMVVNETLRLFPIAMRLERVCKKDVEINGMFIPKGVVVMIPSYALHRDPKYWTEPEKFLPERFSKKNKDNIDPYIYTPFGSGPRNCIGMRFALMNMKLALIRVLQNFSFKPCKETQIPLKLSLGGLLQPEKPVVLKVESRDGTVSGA

For the compound `CCCOC(=O)c1ccc(C(=O)OCCC)nc1`, the Potency result in test [1], in test [2], in [3], in [4], in test [5] and in test [6] was “inactive” each time. Also, the Potency result in [10] and in test [11] was “inactive” in each case. The Potency in test [7] is 4.48 µM (active); in [8], 7.1 µM (active); in test [9], 11.2 µM (active).

As for `CCCCCCCCCCCC[N+](C)(C)CC(=O)[O-]`, the Potency entry in test [1], in test [2], in [3], in [4], in test [5] and in test [8] was “inactive” throughout. Moreover, the Potency entry in test [10] and in test [11] was “inactive” throughout. Also, in test [12], the compound was classed as inactive. In addition, the Potency in test [9] was 35.6 µM (active).

With `CC1(C)O[C@@H]2C[C@H]3[C@@H]4CCC5=CC(=O)C=C[C@]5(C)[C@H]4[C@@H](O)C[C@]3(C)[C@]2(C(=O)CO)O1`, the Potency result in test [1], in test [2], in test [3], in test [4], in [7] and in test [9] was “inactive” throughout. For the same compound, the Potency entry in [10] was “inactive”. The call in test [12] was inactive. The Potency in [13] is 8.91 µM (active); in [14], 1.58 µM (active); in [11], 3.47 µM (active).

As to `CC(N)CN` (centres undefined), the Potency result in [1], in [2], in test [3], in test [4], in test [5] and in [9] was “inactive” each time. The Potency result in test [10] and in [11] was “inactive” in each case. In test [12], the compound was classed as inactive. Moreover, the Potency in [7] was 60.5 µM (active).

Consider `C[N+]1(C)CCC(=C(c2ccccc2)c2ccccc2)CC1`, for which the Potency entry in test [1], in test [2], in test [3], in [4], in test [5] and in [14] was “inactive” in each case. The Potency entry in [15], in test [7], in test [8], in test [9] and in test [11] was “inactive” throughout. Besides, the max activation in [13] was -1.49%. Moreover, the Potency is 12.3 µM (active) in test [6] and 8.49 µM (active) in test [10].

For `CCC1(C)CC(=O)NC1=O` (centres undefined), the Potency result in test [1], in test [2], in test [3], in [4], in test [5] and in test [14] was “inactive” throughout. The Potency entry in test [15], in test [6], in test [7], in [8], in test [9] and in test [10] was “inactive” each time. For the same compound, the Potency entry in [11] was “inactive”. Moreover, in [13], the max activation is -2.98%.

For the compound `CC(C)=CC=O`, the Potency entry in [1], in [2], in [3], in test [4], in test [5] and in [7] was “inactive” in each case. The Potency entry in test [8], in [10] and in test [11] was “inactive” in each case. The compound was classed as inactive in test [12].

Turning to `CCOC(=O)c1ccccc1OC`, the Potency entry in test [1], in test [2], in test [3], in [5], in [6] and in test [8] was “inactive” in each case. Besides, in test [11], the Potency result was “inactive”. For the same compound, the compound was classed as inactive in test [12]. The results for the Potency in [7] and in test [9] were 79.6 µM (active) and 35.6 µM (active), respectively.

On to `CCCCCCCCCCOS(=O)(=O)O`, for which the Potency result in test [1], in test [2], in test [3], in test [4], in test [7] and in test [9] was “inactive” each time. Besides, the Potency result in test [11] is “inactive”. In addition, in test [12], the compound was classed as inactive. In addition, in [8], the Potency is 44.6 µM (active).

As to `C[C@@H]1C[C@H]2[C@@H]3CCC4=CC(=O)C=C[C@]4(C)[C@@]3(F)[C@@H](O)C[C@]2(C)[C@@]1(O)C(=O)CO`, the Potency entry in test [1], in test [2], in test [3], in test [4] and in test [10] was “inactive” in each case. Further, in test [12], the compound was called inactive.

For the compound `CC(Cl)C(Cl)Cl` (centres undefined), the Potency entry in [1], in [2], in test [3], in test [4], in [5] and in [10] was “inactive” each time. In addition, the Potency entry in [11] was “inactive”. Also, in test [12], the compound was classed as inactive. Moreover, the Potency in [7] is 31.2 µM (active).

The values are drawn from PubChem BioAssay (Tox21).
